# About 79,000 compounds went through this panel and 15% of them were active in at least one assay; those are over-represented in the sample as a whole. A number with no mark means an inactive call. Active and inactive are the calls of the source. Rule as the data show it: active = growth inhibition above about 70%; inactive = the rest.
# Legend:
# [1] = NCI Yeast Anticancer Drug Screen. Data for the rad50 strain (AID 155);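 also: 0% = growth of vehicle-only cultures of the same strain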; settings: S. cerevisiae rad50 strain growth inhibition, hits give high values
# Summary of the method: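 A DNA repair-deficient yeast mutant serves as the test organism; compound-induced growth inhibition is calculated against vehicle-treated cells.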
# [2] = NCI Yeast Anticancer Drug Screen. Data for the mec2-1 strain (AID 157); settings: S. cerevisiae mec2-1 strain, hits give high values
# Summary of the method: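 Yeast mec2-1 mutant treated with compound. Readout: growth inhibition vs vehicle controls.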
# [3] = NCI Yeast Anticancer Drug Screen. Data for the sgs1 mgt1 strain (AID 161);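 also: 0% = growth of cultures given vehicle only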; settings: S. cerevisiae sgs1 mgt1 strain, hits give high values
# Summary of the method: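 Read-out: growth inhibition vs vehicle controls. Cells: mutant yeast strain deficient in DNA damage repair.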
# [4] = NCI Yeast Anticancer Drug Screen. Data for the cln2 rad14 strain (AID 165);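 also: 0% = growth equal to vehicle treated cultures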; settings: S. cerevisiae cln2 rad14 strain, hits give high values
# Summary of the method: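 cln2 rad14 yeast strain; compound exposure; growth inhibition read vs vehicle controls.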
# [5] = NCI Yeast Anticancer Drug Screen. Data for the bub3 strain (AID 167); settings: S. cerevisiae bub3 mutant strain, hits give high values
# Summary of the method: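 Inhibition values come from growth of compound-treated mutant yeast normalised to vehicle-treated controls.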
# [6] = NCI Yeast Anticancer Drug Screen. Data for the mlh1 rad18 strain (AID 175); settings: S. cerevisiae mlh1 rad18 strain growth inhibition, hits give high values
# Summary of the method: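 Yeast w/ defined DNA-repair lesions; compound exposure; growth vs vehicle controls → % inhibition.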
# [7] = at 5.0 µM (retest, dose inferred, filed as 0.5)
# [8] = at 50.0 µM (retest, dose inferred, filed as 5.0)
SMILES,"growth inhibition [1, 7]","growth inhibition [1, 8]",growth inhibition ([1]; at 50.0 µM),"growth inhibition [2, 7]","growth inhibition [2, 8]",growth inhibition ([2]; at 50.0 µM),"growth inhibition [3, 7]","growth inhibition [3, 8]",growth inhibition ([3]; at 50.0 µM),"growth inhibition [4, 7] [%]","growth inhibition [4, 8]",growth inhibition ([4]; at 50.0 µM),"growth inhibition [5, 7]","growth inhibition [5, 8]",growth inhibition ([5]; at 50.0 µM),"growth inhibition [6, 7]","growth inhibition [6, 8]",growth inhibition ([6]; at 50.0 µM)
CN1CCC(CCC(=O)OC(C)(C)C)(CN2c3ccccc3Sc3ccccc32)C1 (stereo not given),-4%,98% (active),99.5% (active),-14%,96% (active),99.8% (active),-12%,96% (active),99.7% (active),-12,97% (active),96.7% (active),-2%,78% (active),96.5% (active),19%,99% (active),99.6% (active)
COS(=O)c1cc(Cl)cc(Cl)c1OC(=O)CSSCC(=O)Oc1c(Cl)cc(Cl)cc1S(=O)OC (stereo not given),87% (active),99% (active),98.8% (active),85% (active),99% (active),99.3% (active),95% (active),99% (active),99% (active),60,98% (active),99.3% (active),92% (active),98% (active),98.9% (active),84% (active),99% (active),99% (active)
CN1CCCCC1c1cc2c3ccccc3ccn2c1-c1ccccc1 (stereo not given),71% (active),95% (active),96.5% (active),62%,99% (active),98.3% (active),75% (active),94% (active),98.7% (active),-7,92% (active),94.8% (active),9%,96% (active),98.4% (active),69%,92% (active),98.5% (active)
COc1ccc(/C(Cl)=C(\C=O)c2ccc(Cl)cc2)cc1,17%,17%,-4.05%,-10%,2%,7.7%,-17%,22%,27.8%,12,26%,-8.85%,18%,54%,28.1%,-6%,27%,19.8%
Cc1cccc(N=Nc2ccc(O)cc2)c1,-152%,98% (active),99.6% (active),-58%,98% (active),99.5% (active),-71%,98% (active),99.4% (active),-71,98% (active),98.6% (active),-72%,97% (active),98.5% (active),-154%,98% (active),99.3% (active)

# From PubChem BioAssay (NCI)
